In the library only some 10% were active in any assay of this set; here they are far more common.
NIH3T3 tox = Cytotoxic Profiling in NIH 3T3 Cell Line of Diverse Libraries Using Quantitative High-Throughput Screening. NIH 3T3 viability, CellTiter-Glo ATP luminescence, 48-72 h. Potency, µM (doses to about 96.7 µM), hits mostly inhibitors. 94,000 tested, 4.3% active. AID 1345082, 2018; further: nearly all actives have a fitted effect of over 55% in size
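First NIH 3T3 cells are plated at 400 cells/well; next compound is pinned in; then plates incubate 48 or 72 hr at 37 °C; finally CellTiter-Glo is added and luminescence read after 10 min.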
hNpr1 antagonist = Natriuretic polypeptide receptor (hNpr1) antagonism - Primary qHTS | HEK293 hNpr1 GloSensor cGMP, ANP-stimulated luminescence | Potency, µM (titrated, usually from 46.3 µM), most hits filed as inhibitors | 76,000 tested, 1.6% active | AID 1347048, 2019; calls by dose curve; further: nearly all actives have a fitted effect of over 60% in size
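HEK293 cells stably expressing human Npr1 and cGMP GloSensor pGS-40F, loaded 2 h with 2% GloSensor reagent, given compound 30 min at room temperature. Luminescence read before and 20 min after 0.1 nM hNppA.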
FLuc inh = Firefly luciferase inhibition profiling of diverse chemical library using quantitative high-throughput screening; purified P. pyralis luciferase, luminescence, biochemical; Potency, µM (highest dose often 115 µM), hits mostly inhibitors; 76,000 tested, 2.5% active; Luciferin 4-monooxygenase (Photinus pyralis), P08659; further: nearly all actives have a fitted effect of over 65% in size
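FLuc 10nM, D-luciferin 10uM, ATP 10uM, Mg acetate 10mM, Tris acetate pH 7.5, Tween/BSA; cpd qHTS; enzyme added last; CCD luminescence.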
HEK293 tox = Cytotoxic Profiling in HEK 293 Cell Line of Diverse Libraries Using Quantitative High-Throughput Screening; HEK 293 viability, ATP luminescence (CellTiter-Glo), 48-72 h; Potency, µM (doses to about 115 µM), most hits filed as inhibitors; 94,000 tested, 6.6% active; AID 1345083, 2018; further: nearly all actives have a fitted effect of over 60% in size
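Read-out: CellTiter-Glo ATP luminescence. Cells: HEK 293, 250 cells/well. Exposure: 48 or 72 hr, 37 degree Celsius.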
GPT2 inhibitor = Primary qHTS assay for inhibitors of Glutamate pyruvate transaminase 2 (GPT2); Recombinant GPT2, coupled pyruvate oxidase/HRP Amplex Red fluorescence; Potency, µM (top dose mostly 57.7 µM), actives largely listed as inhibitors; Alanine aminotransferase 2 (Homo sapiens), Q8TD30; 100,000 tested, 0.25% active; further: nearly all actives have a fitted effect of over 60% in size
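GPT2 10ng/uL, a-KG 250uM, L-Ala 2mM, HEPES pH7.5 + 0.0001% Tween; 30 min RT. Then Amplex mix (PO/HRP/ThPP), 30 min RT dark, fluorescence. AOA 50uM used as positive control.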
Npr1 antag conf = Natriuretic polypeptide receptor (hNpr1) antagonism - Confirmation. shares compounds with hNpr1 antagonist. HEK293 hNpr1 cGMP GloSensor luminescence, ANP-stimulated. Potency, µM (titrated, usually from 57.6 µM), actives largely listed as inhibitors. 1,400 tested, 76% active. AID 1347044, 2019; calls by dose curve; further: nearly all actives have a fitted effect of over 70% in size
Npr2 selectivity = Natriuretic polypeptide receptor (hNpr2) antagonism - Subtype selectivity assay; HEK293 hNpr2 GloSensor cGMP luminescence, CNP-stimulated; shares compounds with hNpr1 antagonist; AID 1347046, 2019; Potency, µM (series often up to 57.6 µM), actives largely listed as inhibitors; 1,400 tested, 67% active; calls by dose curve; further: nearly all actives have a fitted effect of over 70% in size
Target sequence (P20594 whole entry, looked up): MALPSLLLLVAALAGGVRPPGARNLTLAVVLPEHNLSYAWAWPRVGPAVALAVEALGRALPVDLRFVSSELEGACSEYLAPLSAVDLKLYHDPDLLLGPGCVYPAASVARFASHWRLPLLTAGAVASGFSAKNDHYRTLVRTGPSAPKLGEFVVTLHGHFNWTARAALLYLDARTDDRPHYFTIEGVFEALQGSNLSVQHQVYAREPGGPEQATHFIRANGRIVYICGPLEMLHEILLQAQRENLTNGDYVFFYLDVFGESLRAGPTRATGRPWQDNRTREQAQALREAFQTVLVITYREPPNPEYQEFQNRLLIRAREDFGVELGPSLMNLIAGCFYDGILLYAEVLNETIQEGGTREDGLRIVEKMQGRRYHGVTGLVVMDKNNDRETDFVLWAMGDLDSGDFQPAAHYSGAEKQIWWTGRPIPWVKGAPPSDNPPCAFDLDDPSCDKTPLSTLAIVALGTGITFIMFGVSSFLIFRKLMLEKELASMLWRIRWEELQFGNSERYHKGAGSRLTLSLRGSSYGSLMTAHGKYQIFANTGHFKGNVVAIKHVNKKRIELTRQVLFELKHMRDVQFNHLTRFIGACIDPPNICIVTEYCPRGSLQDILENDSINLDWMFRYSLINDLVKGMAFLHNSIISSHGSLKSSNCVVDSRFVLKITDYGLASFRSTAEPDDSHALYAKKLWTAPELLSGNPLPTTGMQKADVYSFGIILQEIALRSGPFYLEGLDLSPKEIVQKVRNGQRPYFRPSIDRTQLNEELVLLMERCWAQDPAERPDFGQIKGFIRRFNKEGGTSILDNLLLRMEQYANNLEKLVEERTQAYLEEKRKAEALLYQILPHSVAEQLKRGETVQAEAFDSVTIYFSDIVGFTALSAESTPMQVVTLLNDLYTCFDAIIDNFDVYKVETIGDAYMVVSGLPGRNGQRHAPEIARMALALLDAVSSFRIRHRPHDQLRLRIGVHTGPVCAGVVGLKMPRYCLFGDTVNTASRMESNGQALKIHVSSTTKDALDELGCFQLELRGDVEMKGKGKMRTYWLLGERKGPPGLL
FLuc inh counter = Natriuretic polypeptide receptor (hNpr1) antagonism - Confirmation firefly luciferase (FLuc) inhibition counterscreen; shares compounds with hNpr1 antagonist; purified FLuc enzyme, luminescence, Km substrate; Potency, µM (highest dose often 57.6 µM), actives largely listed as inhibitors; 1,400 tested, 0.7% active; AID 1347047, 2019
GloSensor ctrl = Natriuretic polypeptide receptor (hNpr1) antagonism - Counterscreen GloSensor control cell line; shares compounds with hNpr1 antagonist; HEK293 GloSensor cGMP, SNP-stimulated, luminescence; Potency, µM (top dose mostly 57.6 µM), usual class: inhibitors; 1,400 tested, 69% active; AID 1347051, 2019; calls by dose curve; further: nearly all actives have a fitted effect of over 70% in size
Numbers stand for hits; – = inactive; ? = inconclusive; · = no result shown. Unless noted, the call rests on the fitted dose curve; in most records, active means well fitted curve in the direction sought with a large enough effect; inconclusive means small, poorly fitted or top-dose-only effect, or another doubt; inactive means no such curve, though single readings can be large; an effect the other way counts as inactive or inconclusive.

SMILES	NIH3T3 tox	hNpr1 antagonist	FLuc inh	HEK293 tox	GPT2 inhibitor	Npr1 antag conf	Npr2 selectivity	FLuc inh counter	GloSensor ctrl
CN1C(=O)C2(CCN(Cc3ccnn3C)C2)c2ccccc21 (stereo unspecified)	–	–	–	–	–	·	·	·	·
CN1CCCCCCN(C(=O)CC2CCCC2)[C@H]2CCC[C@H]2C1=O	–	–	–	–	–	·	·	·	·
CCOC(=O)C1=CN(CC(=O)Nc2c(C)cc(C)cc2C)S(=O)(=O)N=C1C	–	11µM	–	?	–	24µM	?	–	27µM
COc1ccc(C(=O)N2CCC3(CC2)NC(=O)N(c2ccccc2)N3)cc1F	–	–	–	–	?	·	·	·	·
Cc1ccc(F)c(C(CC(=O)NCc2ccco2)c2c[nH]c3ccc([N+](=O)[O-])cc23)c1 (stereo unspecified)	32µM	–	–	40µM	–	?	?	–	?
CC1=NS(=O)(=O)N(Cc2ccccc2)C=C1C(=O)OCc1noc(-c2ccc(C)c(C)c2)n1	?	11µM	–	?	–	17µM	?	–	15µM
COC(=O)c1cccc(NC(=S)N[C@@H]2C=C[C@@H](c3c(C)nn(-c4ccc(F)cc4)c3C)C2)c1	?	?	–	32µM	–	22µM	?	–	22µM
COc1cccc(CNC(=O)C2CCN(c3cc(C(F)(F)F)ncn3)CC2)c1	–	?	–	–	–	?	?	–	?
O=C(NCc1ccc(F)cc1)c1cn2cc(-c3cccc(C(F)(F)F)c3)sc2n1	?	·	·	–	–	·	·	·	·
O=C(Cc1c[nH]c2ncc(-c3ccc(F)c(Cl)c3)cc12)NCc1cccnc1	?	22µM	–	?	–	40µM	31µM	–	28µM
COC(=O)CN1CCOC(c2ccc3cc(OC)ccc3c2)C1 (stereo unspecified)	?	–	–	?	–	·	·	·	·
O=C1NCc2ccccc2CC12CCN(CC1CCCCC1)CC2	–	·	·	–	–	·	·	·	·
CCc1cccc(NC(=O)Cn2c(N(C)Cc3ccccc3)nc(C)cc2=O)c1	?	8.9µM	–	?	–	11µM	12µM	–	9.7µM
C[S+](=O)([O-])c1ccc(-c2nnc3ccc(C(=O)NCC4CC4)cn23)cc1	–	·	·	–	–	·	·	·	·
Brc1ccc(CN2CCC(c3nc4ccncc4[nH]3)C2)cc1 (stereo unspecified)	?	11µM	–	?	–	24µM	22µM	–	?
C=CCNC(=O)c1coc(COc2ccc3ccc(OC)cc3c2)n1	?	10µM	–	45µM	–	24µM	22µM	–	22µM
O=C(c1ccc(F)cc1F)N1CCC2(CC1)N=C(c1ccc(Cl)cc1)NO2	?	14µM	–	?	–	24µM	24µM	–	22µM
CC1=C(C(=O)OC(C)C)C(c2ccccc2Cl)N2C(CC(=O)N3CCCC3)=CSC2=N1 (stereo unspecified)	–	13µM	–	?	–	24µM	22µM	–	?
COc1ccc(-c2cnc3[nH]cc(CC(=O)Nc4ccc(OC)nc4)c3c2)cc1	?	?	–	?	–	?	?	–	?
CC(C)NC(=O)c1nc2sccn2c1-c1ccccc1	–	·	·	–	–	·	·	·	·
COc1ccc(C(=O)N2CCN(c3cc(-c4ccc(F)cc4)[nH]n3)CC2)cc1	?	?	–	?	–	22µM	24µM	–	27µM
O=C(N1CCC(n2cc(-c3nc(-c4ccccc4)no3)nn2)CC1)C1(c2ccccc2)CC1	?	13µM	–	32µM	–	24µM	27µM	–	24µM
COCCNC(=O)C1(F)CCN(C(=O)c2cnc(C)cn2)CC1	–	·	·	–	–	·	·	·	·
Clc1ccc(-c2cnc([C@@H]3COCCN3)[nH]2)cc1	?	–	–	?	–	·	·	·	·
CCOC(=O)[C@H]1C[C@]2(CCCCNC2=O)N(C(=O)c2cccc(OC)c2)[C@H]1c1ccco1	?	·	·	–	·	·	·	·	·
SMILES	NIH3T3 tox	hNpr1 antagonist	FLuc inh	HEK293 tox	GPT2 inhibitor	Npr1 antag conf	Npr2 selectivity	FLuc inh counter	GloSensor ctrl
COc1ccc(NC(=O)N[C@H]2CO[C@H]3[C@@H]2OC[C@H]3OC(=O)Nc2ccc(Oc3ccccc3)cc2)cc1	?	13µM	–	18µM	–	14µM	17µM	–	12µM
CN(C)c1ccc(CN[C@H]2CO[C@H]3[C@@H]2OC[C@H]3OC(=O)Nc2ccc(Oc3ccccc3)cc2)cc1	?	?	–	?	–	?	?	–	22µM
O=C(Cc1cccc(F)c1)N1CCC2(CC1)NC(=O)N(Cc1ccccc1Cl)C2=O	?	?	–	?	–	?	–	–	–
O=C(Cc1c[nH]c2ncc(-c3ccccc3Oc3ccccc3)cc12)NCc1cccnc1	?	28µM	–	?	–	22µM	22µM	–	20µM
O=C(C1CC1)N1CCC(n2cc(-c3nc(-c4ccccc4)no3)nn2)CC1	?	?	–	?	–	?	?	–	?
COc1ccc(NC(=O)c2ccc(-c3nnc4ccc(NC(=O)C5CCC5)cn34)cc2)cc1	–	–	–	?	–	?	–	–	–
CCCC(=O)Nc1cc(C2CC2)nn1C	–	·	·	–	–	·	·	·	·
CCN(CC)C(=O)C[C@@H]1CCNC[C@@H]1Cc1cc(-c2ccccn2)on1	–	–	–	–	–	·	·	·	·
O=C1COCC2(CN(c3ccc(C(F)(F)F)cn3)C2)CN1c1ccccc1F	–	–	–	?	–	·	·	·	·
O=C(c1ccc2[nH]ccc2c1)N1CCN(c2cc(-c3ccccc3)[nH]n2)CC1	?	?	–	?	–	?	?	–	–
COc1cccc(Nc2cc3c(cn2)CN(Cc2ccncc2)CCN3)c1	?	–	?	?	–	·	·	·	·
CCOCCOC1CCN(C(=O)c2ccccc2OC)CC1	–	–	–	–	–	·	·	·	·

Source: PubChem
